From PubChem BioAssay (NCATS) come the findings set out here.

A short description of experiment [1]: qHTS of pediatric cancer cell lines to identify multiple opportunities for drug repurposing: Primary screen for LAN-5 cells (AID 1347100). Further: potency means the concentration at half of the fitted maximal effect. The essentials: (§1)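 Cells (500-1,000/well) in growth media were settled 5 h at 37 degrees C, then given compounds for 48 h. Viability was read as CellTiter-Glo luminescence. Primary runs used MIPE at 11 points (0.78 nM-46 µM) and NPC at 8 points (0.59 nM-46 µM); follow-ups used 11 points.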

The nature of experiment [2]: qHTS of pediatric cancer cell lines to identify multiple opportunities for drug repurposing: Primary screen for Rh18 cells (AID 1347102). Further: nearly all actives have a fitted effect of over 65% in size. The essentials: as §1
(In general: In qHTS, concentration-response curves come from the screen itself.)

Experiment [3] can be described thus: qHTS of pediatric cancer cell lines to identify multiple opportunities for drug repurposing: Primary screen for OHS-50 cells (AID 1347103). Further: nearly all actives have a fitted effect of over 40% in size. Further: potency means the concentration at half of the fitted maximal effect. The essentials: (§2)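 Cells (500-1,000/well) rested 5 h, then received compounds for 48 h; metabolically active cells were measured by CellTiter-Glo luminescence. Final concentrations spanned up to 46 µM (MIPE, 11-point) or 0.59 nM-46 µM (NPC, 8-point) in primary screens, 11-point in follow-ups.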

Experiment [4] in a line: qHTS of pediatric cancer cell lines to identify multiple opportunities for drug repurposing: Primary screen for MG 63 (6-TG R) cells (AID 1347105). Further: nearly all actives have a fitted effect of over 50% in size. Further: potency means the concentration at half of the fitted maximal effect. In a few lines: (§3)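 Cells plated at 500-1,000/well in growth medium, compounds added after 5 h. MIPE tested at 11 points (from 0.78 nM), NPC at 8 points (from 0.59 nM). CellTiter-Glo luminescence after 48 h; concentration-response curves from primary screen.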

A short description of experiment [5]: qHTS of pediatric cancer cell lines to identify multiple opportunities for drug repurposing: Primary screen for control Hh wild type fibroblast cells (AID 1347106). Further: nearly all actives have a fitted effect of over 55% in size. Further: potency means the concentration at half of the fitted maximal effect. The essentials:
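Viability after 48 h compound treatment at 37C, 500-1,000 cells/well, read as ATP luminescence with CellTiter-Glo. Primary screens used 11-point (MIPE, 0.78 nM-46 µM) or 8-point (NPC, 0.59 nM-46 µM) final concentrations; follow-up screens used 11-point dilutions.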

The nature of experiment [6]: qHTS of pediatric cancer cell lines to identify multiple opportunities for drug repurposing: Primary screen for RD cells (AID 1347104). Further: nearly all actives have a fitted effect of over 55% in size. Further: potency means the concentration at half of the fitted maximal effect. The essentials:
as §3

Experiment [7] in a line: qHTS of pediatric cancer cell lines to identify multiple opportunities for drug repurposing: Primary screen for Rh30 cells (AID 1347107). Further: nearly all actives have a fitted effect of over 75% in size. Further: potency means the concentration at half of the fitted maximal effect. In a few lines: as §1
Experiment [8] is described as follows: qHTS of pediatric cancer cell lines to identify multiple opportunities for drug repurposing: Primary screen for BT-12 cells (AID 1347101). Further: nearly all actives have a fitted effect of over 25% in size. Further: potency means the concentration at half of the fitted maximal effect. In a few lines: as §2
Experiment [9] can be described thus: qHTS of pediatric cancer cell lines to identify multiple opportunities for drug repurposing: Primary screen for Rh41 cells (AID 1347108). Further: nearly all actives have a fitted effect of over 70% in size. Further: potency means the concentration at half of the fitted maximal effect. The essentials:
as §3

A short description of experiment [10]: qHTS of pediatric cancer cell lines to identify multiple opportunities for drug repurposing: Confirmatory screen for NB1643 cells (AID 1347109). Further: potency means the concentration at half of the fitted maximal effect; nearly all actives have a fitted effect of over 45% in size. The essentials:
as §1

A short description of experiment [11]: qHTS of pediatric cancer cell lines to identify multiple opportunities for drug repurposing: Confirmatory screen for A673 cells (AID 1347110).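 Further: potency means the concentration at half of the fitted maximal effect; cells exposed to compound for 48 h before the viability read; nearly all actives have a fitted effect of over 65% in size.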 The essentials:
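Forty-eight-hour viability assay. Follow-up compounds ran at 11-point dilutions; positive control bortezomib at 2.3 uM final, neutral control DMSO.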

Experiment [12] is described as follows: qHTS of pediatric cancer cell lines to identify multiple opportunities for drug repurposing: Confirmatory screen for SK-N-MC cells (AID 1347111).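 Further: potency means the concentration at half of the fitted maximal effect; cells exposed to compound for 48 h before the readout; nearly all actives have a fitted effect of over 70% in size.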 In a few lines:
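Metabolically active cells were quantified by ATP-dependent luminescence (CellTiter-Glo, 15 min at room temperature) following 48 h treatment. Cells had been plated at 500-1,000 per well and settled for 5 h beforehand.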

Experiment [13] is described as follows: qHTS of pediatric cancer cell lines to identify multiple opportunities for drug repurposing: Confirmatory screen for BT-12 cells (AID 1347112). Further: potency means the concentration at half of the fitted maximal effect; nearly all actives have a fitted effect of over 55% in size. The essentials: as §1
A short description of experiment [14]: qHTS of pediatric cancer cell lines to identify multiple opportunities for drug repurposing: Confirmatory screen for LAN-5 cells (AID 1347113). Further: potency means the concentration at half of the fitted maximal effect; nearly all actives have a fitted effect of over 65% in size. In a few lines: as §1
Experiment [15] is described as follows: qHTS of pediatric cancer cell lines to identify multiple opportunities for drug repurposing: Confirmatory screen for DAOY cells (AID 1347114). Further: potency means the concentration at half of the fitted maximal effect; nearly all actives have a fitted effect of over 65% in size. In a few lines:
(§4)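 Viability measured as metabolically active cells via CellTiter-Glo luminescence following 48 hours of compound exposure, 11-point dilutions in confirmatory testing. 500-1,000 cells/well plated 5 hours before dosing; controls were DMSO and 2.3 µM bortezomib.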

Experiment [16] can be described thus: qHTS of pediatric cancer cell lines to identify multiple opportunities for drug repurposing: Confirmatory screen for SJ-GBM2 cells (AID 1347116). Further: potency means the concentration at half of the fitted maximal effect; nearly all actives have a fitted effect of over 60% in size. The essentials:
as §4

Experiment [17] is described as follows: qHTS of pediatric cancer cell lines to identify multiple opportunities for drug repurposing: Confirmatory screen for BT-37 cells (AID 1347117). Further: potency means the concentration at half of the fitted maximal effect; nearly all actives have a fitted effect of over 55% in size. The essentials:
as §1

Experiment [18] in a line: qHTS of pediatric cancer cell lines to identify multiple opportunities for drug repurposing: Confirmatory screen for TC32 cells (AID 1347118). The essentials: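 Luminescent CellTiter-Glo read-out of metabolically active TC32 cells after 48 h compound exposure. Primary: MIPE 11-point, 0.78 nM–46 µM; NPC 8-point, 0.59 nM–46 µM. Confirmatory: 11-point dilutions.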
Experiment [19] is described as follows: qHTS of pediatric cancer cell lines to identify multiple opportunities for drug repurposing: Confirmatory screen for control Hh wild type fibroblast cells (AID 1347121). Further: nearly all actives have a fitted effect of over 70% in size. Further: potency means the concentration at half of the fitted maximal effect. In a few lines: as §1
Experiment [20] in a line: qHTS of pediatric cancer cell lines to identify multiple opportunities for drug repurposing: Confirmatory screen for U-2 OS cells (AID 1347122). In a few lines: as §1

Results filed as inconclusive are left out. Calls of active or inactive are those of the source. The call rests on the fitted dose curve; in most records, active means well fitted curve in the direction sought with a large enough effect; inconclusive means small, poorly fitted or top-dose-only effect, or another doubt; inactive means no such curve, though single readings can be large; an effect the other way counts as inactive or inconclusive.

Take `COc1ccc(-n2c(C)c([N+](=O)[O-])c3ccc(O)cc32)cc1`: the Potency result in [1], in experiment [2], in experiment [3], in experiment [4] and in experiment [5] was “inactive” throughout.
As to `CC(C)(Cc1ccc2ccccc2c1)NC[C@@H](O)COc1cccc(Cl)c1C#N`, the Potency in experiment [1] was 18.7 µM (active). The Potency result in [2], in experiment [3], in experiment [6], in experiment [4], in experiment [5] and in experiment [7] was “inactive” throughout.
For the compound `CC(=O)CCCCn1c(=O)c2c(ncn2C)n(C)c1=O`, the Potency result in [1], in [8], in experiment [3], in experiment [6], in [4] and in [5] was “inactive” throughout. Also, the Potency entry in [7] and in experiment [9] was “inactive” throughout.
`C=C1C(=O)[C@@]23C(CC[C@@H]1[C@H]2O)[C@@]12CO[C@]3(O)[C@@H](O)[C@@H]1C(C)(C)CC[C@@H]2O` (some centres undefined): the Potency in [1] was 1.66 µM (active); in experiment [8], 3.43 µM (active); in experiment [3] it was 9.68 µM (active); in experiment [6], 9.35 µM (active); in experiment [4], 4.69 µM (active); in experiment [7] it was 7.43 µM (active). The Potency was 4.69 µM (active) in [9]; 4.14 µM (active) in experiment [10]; 9.27 µM (active) in experiment [11]; 4.65 µM (active) in experiment [12]; 7.37 µM (active) in experiment [13]; 4.14 µM (active) in experiment [14]. In addition, the Potency is 11.7 µM (active) in [15], 20.8 µM (active) in experiment [16], 18.5 µM (active) in experiment [17] and 13.1 µM (active) in [18]. Also, the Potency result in [5] and in experiment [19] was “inactive” in each case.
On to `CCc1ccc(OCc2ccccc2C(=O)Nc2ccc3nc(C)cc(N)c3c2)cc1`, for which the Potency in experiment [1] is 8.33 µM (active); in experiment [8], 9.68 µM (active); in experiment [3] it was 3.43 µM (active); in experiment [6], 5.9 µM (active); in experiment [4], 7.43 µM (active); in experiment [5], 9.35 µM (active). The Potency was 11.8 µM (active) in [7]; 9.35 µM (active) in [9]; 9.27 µM (active) in [10]; 3.69 µM (active) in [11]; 0.827 µM (active) in [12]; 9.27 µM (active) in [13]. Moreover, the Potency in experiment [14] was 7.37 µM (active); in experiment [16], 11.7 µM (active); in experiment [17], 7.37 µM (active); in experiment [18], 1.17 µM (active); in experiment [19], 9.27 µM (active); in experiment [20], 8.27 µM (active).
Regarding `COCCOc1nc(-c2ccc(Cl)c(Cl)c2)n(-c2ccc(NC(=O)CCl)cc2)n1`, the Potency is 18.7 µM (active) in [1], 5.44 µM (active) in [8] and 6.11 µM (active) in experiment [3]. The Potency entry in [5] is “inactive”.
On to `O=C(Nc1c(Cl)cncc1Cl)c1ccc(OC(F)F)c(OCC2CC2)c1`, for which the Potency entry in experiment [1], in [8], in experiment [3], in experiment [6], in experiment [4] and in experiment [5] was “inactive” each time. The Potency entry in experiment [7] and in [9] was “inactive” each time.
As for `O=C(NOCC(O)CO)c1cc(Br)c(F)c(F)c1Nc1ccc(I)cc1F` (centres undefined), the Potency entry in experiment [1], in experiment [2] and in experiment [5] was “inactive” each time. The Potency in experiment [6] is 0.148 µM (active); in experiment [4], 11.8 µM (active).
Turning to `CCc1ccc(C=C2SC(=S)NC2=O)cc1`, the Potency result in experiment [1], in [8], in experiment [6], in [4], in [5] and in experiment [7] was “inactive” each time.
In the case of `O=C(O)[C@H]1O[C@H](Oc2cc3oc(-c4ccccc4)cc(=O)c3c(O)c2O)[C@H](O)[C@@H](O)[C@H]1O`, the Potency entry in experiment [1], in experiment [8], in [6], in experiment [4] and in [5] was “inactive” in each case.
